Test results published in article PMC7826789 (International Journal of Molecular Sciences, 2021).

tested on: MAPK14

Row | SMILES | Kinases covered
1 | Nc1nccc(-c2c(-c3ccc(F)cc3)ncn2C2CCN(Cc3ccccc3)CC2)n1 [SB-219980] | MAPK14
2 | Fc1ccc(-c2nn3ccccc3c2-c2ccncc2)cc1 [GW434756X] | MAPK14
3 | Cc1ccc(C(=O)NCC(N)=O)cc1-n1c(C)cc(OCc2ccc(F)cc2F)c(Br)c1=O [PFE-PKIS 1] | MAPK14
4 | O=c1[nH]c2cc(Nc3ccc(F)cc3F)ccc2n1CC1CCCCC1 [BI00601000] | MAPK14
5 | O=C(O)/C=C/C(=O)O.OCCCNc1nccc(-c2c(-c3ccc(F)cc3)nn3cc(C(F)(F)F)ccc23)n1 [GW569293E] | MAPK14
6 | CCc1nc(-c2cccc(C)c2)c(-c2ccncc2)s1 [TPKI-106] | MAPK14
7 | CCc1ccc(Oc2nccc(-c3c(-c4ccc(F)cc4)ncn3C3CCNCC3)n2)cc1 [SB-242719] | MAPK14
8 | Cc1ccc(-n2nc(C(C)(C)C)cc2NC(=O)Nc2ccc(OCCN3CCOCC3)cc2)cc1 [BIRB0876BS] | MAPK14
9 | COCCNC(=O)c1ccc(-c2cc(C(=O)NC3CC3)cc(F)c2C)cc1 [GW868318] | MAPK14

tested on: MAPK15

Row | SMILES | Kinases covered
10 | CCOc1ccc2c(-c3ccnc(Nc4cc(OC)cc(C(F)(F)F)c4)n3)cnn2n1 [GW807982X] | MAPK15
11 | CCOc1ccc2c(-c3ccnc(Nc4cccc(C(F)(F)F)c4)n3)cnn2n1 [GW811761X] | MAPK15
12 | O=C(Nc1n[nH]c2cc(-c3ccsc3)ccc12)C1CC1 [SB-732932] | MAPK15

tested on: MAPK9

Row | SMILES | Kinases covered
13 | Nc1nccc(-c2c(-c3ccc(F)cc3)ncn2C2CCN(Cc3ccccc3)CC2)n1 [SB-219980] | MAPK9
14 | Fc1ccc(-c2nn3ccccc3c2-c2ccncc2)cc1 [GW434756X] | MAPK9
15 | O=C(O)/C=C/C(=O)O.OCCCNc1nccc(-c2c(-c3ccc(F)cc3)nn3cc(C(F)(F)F)ccc23)n1 [GW569293E] | MAPK9

tested on: MEK5

Row | SMILES | Kinases covered
16 | COc1cc2ncnc(Nc3ccc(F)c(Cl)c3)c2cc1O[C@H]1CC[C@H](N)CC1 [BIBW3133BS] | MEK5
17 | COc1cc2ncnc(Nc3cccc(Cl)c3F)c2cc1O[C@H]1CC[C@H]([C@@H]2NCCNC2=O)CC1 [BI00133844] | MEK5
18 | CCCS(=O)(=O)Nc1ccc(F)c(-n2cc(-c3cncc(OC)c3)nn2)c1F [BI00865461] | MEK5
